Some test systems named below: DU-145 prostate; K-562 leukemia; MALME-3M melanoma; MDA-MB-231 breast; RXF 393 renal; SF-268 CNS; SF-295 CNS; SF-539 CNS; UACC-257 melanoma; M14 melanoma; HCT-15 colon; HT29 colon; SNB-75 CNS; SNB-19 CNS; U251 CNS; PC-3 prostate; SK-MEL-5 melanoma; UACC-62 melanoma; LOX IMVI melanoma; SK-MEL-28 melanoma.
Common to all, as to experiment: NCI-60 one-dose screen, 48 h (100 = growth as untreated, 0 = no growth, -100 = all killed)
Details in all cases: 10 µM unless noted

The panel holds about 83,000 compounds, 20% with a hit somewhere; the sample as a whole holds those more often.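 Cell lines were cultured in 96-well plates, exposed to a single compound concentration, and assessed for percent growth 48 hours later.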 A number with no mark means an inactive call. Activity calls are given as the source filed them. How the source made its calls: active means growth percent below 10; inactive means the rest.

Take `Nc1nc2ccccc2c2c(=O)c3cccc(Cl)c3sc12`: the growth was 94.7% in the experiment with DU-145 prostate; 91.7% in the experiment with K-562 leukemia; 101% in the experiment on MALME-3M melanoma; 78.9% in the experiment on MDA-MB-231 breast; 106% with RXF 393 renal; 102% in the experiment with SF-268 CNS. Besides, the growth in the experiment with SF-295 CNS is 97.9%; in the experiment on SF-539 CNS, 88.4%; in the experiment with UACC-257 melanoma, 104%; in the experiment with M14 melanoma, 96.9%; in the experiment with HCT-15 colon it was 59%; with HT29 colon, 92.7%. For the same compound, the growth in the experiment on SNB-75 CNS is 89.2%; with SNB-19 CNS, 92.6%; in the experiment with U251 CNS it was 77.3%; in the experiment on PC-3 prostate, 78.5%; with SK-MEL-5 melanoma it was 96.3%; in the experiment with UACC-62 melanoma, 85.7%. The growth with LOX IMVI melanoma is 90.2%; with SK-MEL-28 melanoma, 108%.
Turning to `O=C1/C=C/[C@@H](O)[C@@H]2C[C@@H](O)C[C@H]2/C=C/CCC[C@H](CCc2ccccc2)O1`, the growth with DU-145 prostate was 14.1%; in the experiment on K-562 leukemia, 17.7%; in the experiment with MALME-3M melanoma it was -14.2% (active); in the experiment with MDA-MB-231 breast it was -65.1% (active); in the experiment with RXF 393 renal, -4.18% (active); in the experiment on SF-268 CNS it was 16.6%. The growth was 1.38% (active) in the experiment on SF-295 CNS; 26.3% with SF-539 CNS; 25.4% in the experiment with UACC-257 melanoma; 7.17% (active) in the experiment on M14 melanoma; 11% in the experiment on HCT-15 colon; 3.12% (active) in the experiment with HT29 colon. Further, the growth in the experiment with SNB-75 CNS was 28.9%; in the experiment with SNB-19 CNS, 31.4%; in the experiment with U251 CNS, 20.1%; in the experiment on PC-3 prostate, 16.7%; in the experiment on SK-MEL-5 melanoma it was -92.9% (active); in the experiment on UACC-62 melanoma, 23.7%. Further, the growth in the experiment on LOX IMVI melanoma is -59.1% (active); in the experiment with SK-MEL-28 melanoma, -2.32% (active).
On to `Cn1cc(-c2nonc2-c2cn(C)c3ccccc23)c2ccccc21`, for which the growth in the experiment with DU-145 prostate was 16.3%; with K-562 leukemia it was 9.77% (active); in the experiment on MALME-3M melanoma, 53.4%; with MDA-MB-231 breast, 23.2%; in the experiment on RXF 393 renal, 1.39% (active); with SF-268 CNS it was 48.1%. Also, the growth with SF-295 CNS was 17.5%; in the experiment with SF-539 CNS, -21.6% (active); in the experiment on UACC-257 melanoma, 65.7%; in the experiment with M14 melanoma it was 6.28% (active); in the experiment with HCT-15 colon it was 30.2%; in the experiment on HT29 colon it was 6.32% (active). Moreover, the growth in the experiment on SNB-75 CNS is 2.13% (active); in the experiment on SNB-19 CNS it was 24.7%; with U251 CNS, 18.8%; in the experiment on PC-3 prostate, 26.2%; with SK-MEL-5 melanoma, 26.2%; with UACC-62 melanoma, 30.6%. In addition, the values for the growth in the experiment with LOX IMVI melanoma and with SK-MEL-28 melanoma were 48.5% and 57.4%, respectively.
In the case of `COc1cc(-c2csc(NC(=O)c3ccc(N4CCOCC4)c(C(F)(F)F)c3)n2)cc(OC)c1OC`, the growth was 53.4% in the experiment on DU-145 prostate; 18.9% in the experiment on K-562 leukemia; 29.3% in the experiment on MALME-3M melanoma; 71.4% in the experiment with MDA-MB-231 breast; 62% in the experiment with RXF 393 renal; 40% with SF-268 CNS. Also, the growth with SF-295 CNS is 21.9%; with SF-539 CNS, 49.6%; with UACC-257 melanoma, 26.6%; with M14 melanoma, 12.9%; in the experiment with HCT-15 colon it was 11%; in the experiment on HT29 colon, 43.2%. Moreover, the growth with SNB-75 CNS is 57.2%; with SNB-19 CNS it was 62.6%; in the experiment with U251 CNS, 47.3%; in the experiment on PC-3 prostate, 11%; in the experiment on SK-MEL-5 melanoma it was -6.45% (active); with UACC-62 melanoma it was -6.31% (active). Besides, the growth was 23.1% with LOX IMVI melanoma and 36.6% in the experiment with SK-MEL-28 melanoma.
Turning to `COc1ccc(C(O)c2cc3c(N)c(C(=O)Nc4cccc(Br)c4)sc3nc2C)cc1` (stereo not given), the growth in the experiment on DU-145 prostate was 3.17% (active); with K-562 leukemia, 9.61% (active); in the experiment on MALME-3M melanoma, 31.8%; in the experiment on MDA-MB-231 breast, 2.61% (active); in the experiment with RXF 393 renal, 28.2%; with SF-268 CNS it was 6.77% (active). Also, the growth was 8.77% (active) in the experiment with SF-295 CNS; -19.9% (active) in the experiment on SF-539 CNS; 45.7% in the experiment on UACC-257 melanoma; 11.5% in the experiment on M14 melanoma; 7.7% (active) in the experiment with HCT-15 colon; 8.32% (active) with HT29 colon. Moreover, the growth with SNB-75 CNS was 24.4%; in the experiment with SNB-19 CNS, 24.6%; in the experiment with U251 CNS it was 15.7%; in the experiment with PC-3 prostate, 15.6%; with SK-MEL-5 melanoma, -72.9% (active); in the experiment on UACC-62 melanoma, 13.5%. Further, the growth with LOX IMVI melanoma is 15.5%; with SK-MEL-28 melanoma, 50.7%.
Take `COC(=O)[C@]12CCC(C)(C)C[C@H]1[C@H]1/C(=N/OCCc3nn[nH]n3)C[C@@H]3[C@@]4(C)CC[C@H](OC(C)=O)C(C)(C)[C@@H]4CC[C@@]3(C)[C@]1(C)CC2`: the growth in the experiment on DU-145 prostate is 53.8%; in the experiment with K-562 leukemia it was 24.5%; with MALME-3M melanoma, 40.4%; with MDA-MB-231 breast it was 48.5%; with RXF 393 renal it was 70.1%; with SF-268 CNS, 45.5%. Further, the growth in the experiment on SF-295 CNS is 25%; with SF-539 CNS, 44.7%; in the experiment on UACC-257 melanoma, 16.5%; with M14 melanoma, 48.4%; in the experiment on HCT-15 colon, 33.3%; in the experiment on HT29 colon it was 43.1%. The growth in the experiment on SNB-75 CNS is 43%; in the experiment on SNB-19 CNS it was 34%; in the experiment on U251 CNS, 36.3%; in the experiment with PC-3 prostate it was 26.7%; in the experiment with SK-MEL-5 melanoma, -45% (active); in the experiment with UACC-62 melanoma, 13.2%. Besides, the growth in the experiment on LOX IMVI melanoma is 19.8%; in the experiment with SK-MEL-28 melanoma, 41.9%.
With `C=CCc1c(O)c(C(=O)/C=C/c2ccccc2)c(OC)c2ccoc12`, the growth in the experiment with DU-145 prostate is 63.2%; in the experiment with K-562 leukemia, 46.8%; in the experiment on MALME-3M melanoma, 79.4%; in the experiment with MDA-MB-231 breast it was 47.6%; in the experiment with RXF 393 renal, 7.33% (active); in the experiment on SF-268 CNS it was 43%. Besides, the growth was 34.5% with SF-295 CNS; 24.8% in the experiment on SF-539 CNS; 40.6% in the experiment on UACC-257 melanoma; 59.3% in the experiment on M14 melanoma; 39.6% with HCT-15 colon; 27.9% in the experiment with HT29 colon. Further, the growth in the experiment on SNB-75 CNS was 72.9%; in the experiment with SNB-19 CNS it was 46.6%; in the experiment on U251 CNS, 26.8%; in the experiment with PC-3 prostate, 33.9%; in the experiment on SK-MEL-5 melanoma, 33.3%; in the experiment with UACC-62 melanoma it was 41.3%. The growth with LOX IMVI melanoma was 35.2%; with SK-MEL-28 melanoma, 64.6%.

(Values after PubChem BioAssay (NCI).)
